Measured values reported in PubChem BioAssay (NCATS).
Inconclusive results are not listed. Entries that show only a call come without a potency. The source made the active and inactive calls. Calls come from the whole dose curve; as a rule, active = well fitted inhibition curve with a large enough effect; inconclusive = small, poorly fitted or top-dose-only effect; inactive = flat fitted curve, though single readings scatter.

What was measured:
[1] = molecular target: Glutathione peroxidase 1 (Homo sapiens) (UniProt P07203); assay: Primary qHTS Assay for Inhibitors of Recombinant Selenoprotein Glutathione Peroxidase 1 (GPX1) (AID 1845191); details: recombinant GPX1, GR-coupled NADPH fluorescence, 15 min; series mostly up to 27.7 µM; note: nearly all actives have a fitted effect of over 65% in size
How it was run: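 GPX1 10 nM, GR 100 nM, GSH 1 mM, NADPH 0.5 mM, CHP 0.5 mM (final). 30-min cpd preincubation, RT. Ex340/Em450 read t=0, t=15 min.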

[2] = molecular target: Phospholipid hydroperoxide glutathione peroxidase GPX4 (Homo sapiens) (UniProt P36969); assay: Primary qHTS Assay for Inhibitors of Recombinant Selenoprotein Glutathione Peroxidase 4 (GPX4) (AID 1845192); details: recombinant GPX4, GR-coupled NADPH fluorescence, 15 min; series mostly up to 27.8 µM; note: nearly all actives have a fitted effect of over 65% in size
How it was run: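 qHTS, GR-coupled: GPX4 200 nM + cpd 30 min RT → GSH 1 mM, NADPH 0.5 mM, GR 100 nM → CHP 0.5 mM start; fluor 340/450 at t0 and t15 min; no-enzyme wells as control.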

[3] = molecular target: Luciferin 4-monooxygenase (Photinus pyralis) (UniProt P08659); assay: Primary firefly luciferase (FLuc) qHTS assay for identification of artifact compounds. (AID 1845220); details: purified firefly luciferase, luminescence, 5 min; series mostly up to 54.1 µM; note: nearly all actives have a fitted effect of over 60% in size; note: potency is the fitted concentration of half-maximal effect
How it was run: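 In this counter-screen for luciferase artifacts, test compounds met substrate (10 uM each luciferin and ATP) before 10 nM enzyme started the reaction. Light output was measured 5 min later.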

Sequence of Phospholipid hydroperoxide glutathione peroxidase GPX4 (Homo sapiens) (P36969 whole entry, looked up): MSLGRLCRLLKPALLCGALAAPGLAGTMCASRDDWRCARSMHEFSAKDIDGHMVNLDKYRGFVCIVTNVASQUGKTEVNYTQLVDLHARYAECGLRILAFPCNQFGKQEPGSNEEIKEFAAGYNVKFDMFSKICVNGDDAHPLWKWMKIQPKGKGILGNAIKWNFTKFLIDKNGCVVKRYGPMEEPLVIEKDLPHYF
Sequence of Glutathione peroxidase 1 (Homo sapiens) (P07203 whole entry, looked up): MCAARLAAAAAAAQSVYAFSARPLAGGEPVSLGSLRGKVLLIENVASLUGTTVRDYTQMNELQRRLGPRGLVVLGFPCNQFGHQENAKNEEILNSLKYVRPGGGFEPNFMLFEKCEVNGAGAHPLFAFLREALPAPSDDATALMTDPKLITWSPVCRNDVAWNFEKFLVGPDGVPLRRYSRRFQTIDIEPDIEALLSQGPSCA

SMILES	Potency [1]	Potency [2]	Potency [3]
Cc1ccc2nc(NC(=O)CSc3nc4c(c(=O)n3-c3ccc(F)cc3)SCC4)sc2c1	inactive	inactive	inactive
Cc1c(-c2ccc3c(c2)OCO3)oc2ccc(C(O)C(C)O)cc12 (stereo unspecified)	inactive	inactive	1170 nM (active)
CC(C)CC(c1c(O)c(C=O)c(O)c(C=O)c1O)C1CCC(C)(O)C2CC(C(C)(C)O)CCC12C (stereo unspecified)	inactive	inactive	inactive
COc1cc(O)cc(C)c1C(=O)OC1C(CO)OC(n2ccc(=O)[nH]c2=O)C1OC(C)=O (stereo unspecified)	inactive	inactive	inactive
CC1=C2C[C@@]3(C)C(CCC[C@@H]3C)C(O)C2(O)OC1=O (stereo partly specified)	inactive	inactive	inactive
COc1ccc(S(=O)(=O)Nc2nc(-c3cccc([N+](=O)[O-])c3)cs2)cc1OC	inactive	inactive	inactive
CC1(O)CCC2C(C3C1CCC3(C)O)C2(C)C (stereo unspecified)	inactive	inactive	inactive
O=C(O)CCc1c(C(=O)O)[nH]c2cc(Cl)cc(Cl)c12	inactive	inactive	inactive
COc1cc(C(CO)C(OC2OC(CO)C(O)C(O)C2O)c2ccc(O)c(OC)c2)ccc1O (stereo unspecified)	inactive	inactive	inactive
O=C(O)c1cccc(C(=O)CCC2OC(n3cnc4c(=O)[nH]cnc43)C(O)C2O)c1 (stereo unspecified)	inactive	inactive	inactive
C=C1C(OC(C)=O)CCC2(C)CC3(O)OC(=O)C(C)=C3CC12 (stereo unspecified)	inactive	inactive	inactive
CC1(C)CCCC2(C)c3c4c(c(=O)oc(=O)c3=CCC12)=CCC1C(C)(C)CCCC41C (stereo unspecified)	inactive	inactive	inactive
